# Several values for one entry are separate records, joined by “and”; a condition that tells them apart may be missing. Identical values can stand only once. Results filed as inconclusive are left out. A call without a number means that no potency is given here. Activity calls are given as the source filed them. Unless noted, calls come from the whole dose curve; as a rule, active = well fitted curve in the direction sought with a large enough effect in the repeat runs; inconclusive = weak or mixed curves; inactive = no such curve, though single readings can be large; an effect the other way counts as inactive or inconclusive.
# What was measured:
# [1] = target: Luciferin 4-monooxygenase (Photinus pyralis) (UniProt P08659); assay: qHTS assay to identify small molecule inhibitors of firefly luciferase (AID 1224835); note: nearly all actives have a fitted effect of over 25% in size; note: potency is the fitted concentration of half-maximal effect
# Luciferin 4-monooxygenase (Photinus pyralis), sequence (P08659 whole entry, looked up): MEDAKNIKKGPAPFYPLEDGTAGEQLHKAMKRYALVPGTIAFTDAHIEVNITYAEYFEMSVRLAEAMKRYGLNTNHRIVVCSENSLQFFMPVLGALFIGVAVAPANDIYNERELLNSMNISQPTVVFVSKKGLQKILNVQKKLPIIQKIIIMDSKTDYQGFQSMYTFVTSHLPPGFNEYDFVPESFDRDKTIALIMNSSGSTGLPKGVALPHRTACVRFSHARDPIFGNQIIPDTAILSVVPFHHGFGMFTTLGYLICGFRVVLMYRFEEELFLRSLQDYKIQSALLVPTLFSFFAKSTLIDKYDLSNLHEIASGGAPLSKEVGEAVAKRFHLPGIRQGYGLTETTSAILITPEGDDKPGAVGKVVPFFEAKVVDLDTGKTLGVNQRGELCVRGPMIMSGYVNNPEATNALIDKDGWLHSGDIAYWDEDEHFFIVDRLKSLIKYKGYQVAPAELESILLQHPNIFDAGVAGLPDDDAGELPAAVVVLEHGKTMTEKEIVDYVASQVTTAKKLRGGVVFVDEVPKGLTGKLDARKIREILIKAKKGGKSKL
# Method in brief: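 Inhibition of purified Photinus luciferase is measured by luminescence. Substrate levels (D-luciferin, ATP) sit at their KM values. Each compound is tested in a concentration series.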
# [2] = qHTS assay to identify small molecule agonists of the constitutive androstane receptor (CAR) signaling pathway - cell viability counter screen (AID 1224836); note: series mostly up to about 92 µM; nearly all actives have a fitted effect of over 45% in size
# Method in brief: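 HepG2 cells stably carrying hCAR and a CYP2B6-2.2kb reporter; 15-concentration compounds plus PK11195 (final 0.75 uM), 23 hr at 37 C/5% CO2. Viability read by CellTiter-Fluor fluorescence.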
# [3] = qHTS assay to identify small molecule antagonists of the constitutive androstane receptor (CAR) signaling pathway - cell viability counter screen (AID 1224837); note: series mostly up to about 92 µM; nearly all actives have a fitted effect of over 45% in size
# Method in brief: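 Viability was measured with CellTiter-Fluor in a HepG2 line carrying stably transfected hCAR and a CYP2B6-2.2kb construct. Cells were exposed for 23 hr at 37 C to 15 compound concentrations with 50 nM CITCO as agonist.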
# [4] = target: Nuclear receptor subfamily 1 group I member 3 (Homo sapiens) (UniProt Q14994); assay: qHTS assay to identify small molecule antagonists of the constitutive androstane receptor (CAR) signaling pathway (AID 1224838);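 note: HepG2 cells stably expressing hCAR with CYP2B6 luciferase reporter stimulated by CITCO; nearly all actives have a fitted effect of over 40% in size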
# Nuclear receptor subfamily 1 group I member 3 (Homo sapiens), sequence (Q14994 whole entry, looked up): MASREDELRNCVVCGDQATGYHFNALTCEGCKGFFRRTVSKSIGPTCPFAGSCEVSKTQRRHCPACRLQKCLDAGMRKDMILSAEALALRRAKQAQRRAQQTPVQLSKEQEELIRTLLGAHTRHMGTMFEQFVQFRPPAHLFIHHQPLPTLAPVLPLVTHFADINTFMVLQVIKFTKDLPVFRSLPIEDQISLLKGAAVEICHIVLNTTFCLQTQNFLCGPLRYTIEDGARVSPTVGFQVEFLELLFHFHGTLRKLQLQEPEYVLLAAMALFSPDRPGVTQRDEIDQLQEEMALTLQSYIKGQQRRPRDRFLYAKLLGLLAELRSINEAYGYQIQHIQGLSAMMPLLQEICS
# Method in brief: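 Antagonist mode used CITCO at a final 50 nM to activate CAR in human hepatoma HepG2 cells carrying stable hCAR and a 2.2 kb CYP2B6 promoter-luciferase construct. Compounds were tested at 15 concentrations over 24 h, with luminescence as the end point.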
# [5] = target: Nuclear receptor subfamily 1 group I member 3 (Homo sapiens) (UniProt Q14994); assay: qHTS assay to identify small molecule agonists of the constitutive androstane receptor (CAR) signaling pathway (AID 1224839); note: nearly all actives have a fitted effect of over 15% in size; note: potency is the fitted concentration of half-maximal effect
# Method in brief: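 HepG2 cells stably co-transfected with hCAR and a CYP2B6-2.2kb luciferase reporter; compounds at 15 concentrations with 0.75 uM PK11195 present. After 24 hr at 37 C, luciferase read by ONE-Glo luminescence.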
# [6] = qHTS assay to identify small molecule antagonists of the estrogen related receptor signaling pathway with the pleiotropic PPARgamma coactivator (PGC) from Tox21 10K library - cell viability counter screen (AID 1224840; active = well fitted cell-killing curve with a large enough effect in the repeat runs, not every such curve was filed as active; note: nearly all actives have a fitted effect of over 40% in size)
# Method in brief: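 Multiplexed viability counter screen in the PGC/ERR cell line: cells treated with DMSO-dissolved compounds for 17.5 hours at 37 C, then viability measured as CellTiter-Fluor fluorescence.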
# [7] = qHTS assay to identify small molecule antagonists of the estrogen related receptor signaling pathway with the pleiotropic PPARgamma coactivator (PGC) from Tox21 10K library (AID 1224841; call rule not given here; note: actives are mostly falling curves and most rising ones were filed inactive; nearly all actives have a fitted effect of over 50% in size; note: potency is the fitted concentration of half-maximal effect)
# Method in brief: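 Steps: plate 2,000 PGC/ERR cells per well; incubate 6 h at 37 C with 5% CO2; transfer compounds from DMSO stocks by pin tool; incubate 18 h at 37 C; add One-Glo; measure luminescence 30 min later.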
# [8] = qHTS assay to identify small molecule agonists of the estrogen related receptor signaling pathway with the pleiotropic PPARgamma coactivator (PGC) from Tox21 10K library (AID 1224842); note: nearly all actives have a fitted effect of over 15% in size; note: potency is the fitted concentration of half-maximal effect
# Method in brief: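 Luminescence from One-Glo (30 min, room temperature) measured after PGC/ERR cells had 18 h at 37 C with pinned compound (23 nL in DMSO). Cells had been seeded at 2,000 per well and pre-incubated 6 h.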
# [9] = target: Thyrotropin receptor (Homo sapiens) (UniProt P16473); assay: qHTS assay to identify small molecule agonists of the thyroid stimulating hormone receptor (TSHR) signaling pathway (AID 1224843; calls by dose curve; note: nearly all actives have a fitted effect of over 45% in size; note: potency is the fitted concentration of half-maximal effect)
# Thyrotropin receptor (Homo sapiens), sequence (P16473 whole entry, looked up): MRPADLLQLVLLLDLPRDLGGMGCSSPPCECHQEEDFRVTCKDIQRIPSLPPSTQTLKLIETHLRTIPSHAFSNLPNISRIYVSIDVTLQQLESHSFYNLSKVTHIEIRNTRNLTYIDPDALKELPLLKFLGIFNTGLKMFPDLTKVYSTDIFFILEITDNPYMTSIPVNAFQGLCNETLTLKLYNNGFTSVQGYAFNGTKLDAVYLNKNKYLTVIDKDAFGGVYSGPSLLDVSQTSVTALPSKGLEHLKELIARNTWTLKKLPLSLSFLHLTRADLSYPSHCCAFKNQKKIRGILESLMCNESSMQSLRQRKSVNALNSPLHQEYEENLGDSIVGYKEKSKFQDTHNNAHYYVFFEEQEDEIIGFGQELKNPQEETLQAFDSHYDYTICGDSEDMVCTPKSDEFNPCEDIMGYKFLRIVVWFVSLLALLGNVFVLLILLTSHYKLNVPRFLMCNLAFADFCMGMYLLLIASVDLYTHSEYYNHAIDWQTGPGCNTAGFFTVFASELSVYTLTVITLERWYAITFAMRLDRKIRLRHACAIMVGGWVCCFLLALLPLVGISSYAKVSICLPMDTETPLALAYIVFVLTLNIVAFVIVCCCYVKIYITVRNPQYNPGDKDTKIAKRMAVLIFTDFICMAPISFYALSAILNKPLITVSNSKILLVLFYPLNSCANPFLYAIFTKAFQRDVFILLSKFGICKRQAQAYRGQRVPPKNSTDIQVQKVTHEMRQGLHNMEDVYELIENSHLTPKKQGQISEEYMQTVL
# Method in brief: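 A cell-based cAMP HTRF format was run in TSHR-transfected HEK293 cells, 800 per well. Treatment: 30 min, room temperature. Detection: 1 h with labelled cAMP and anti-cAMP cryptate. Concentration-response over 15 points, three replicates.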
# [10] = qHTS assay to identify small molecule agonists of the hypoxia (HIF-1) signaling pathway - cell viability counter screen (AID 1224844; calls by dose curve; note: nearly all actives have a fitted effect of over 50% in size)
# Method in brief: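 Cytotoxicity was measured in parallel with the HRE-driven beta-lactamase readout: after 17 hrs of compound exposure at 37C, HRE-bla ME-180 cells received CellTiter-Glo and luminescence was recorded 30 min later.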
SMILES,Potency [1],Potency [2],Potency [3],Potency [4],Potency [5],Potency [6],Potency [7],Potency [8],Potency [9],Potency [10]
CC1(C)NC(=O)N(c2ccc([N+](=O)[O-])c(C(F)(F)F)c2)C1=O,inactive,inactive,inactive,inactive,inactive,inactive,inactive,inactive,inactive,inactive
CCO[Si](CCCNC(N)=O)(OCC)OCC,inactive,inactive,inactive,inactive,inactive,inactive,inactive,inactive,inactive,inactive
CC(=O)Oc1c(C)c(C)c2c(c1C)CC[C@@](C)(CCC[C@H](C)CCC[C@H](C)CCCC(C)C)O2,inactive,inactive,inactive,inactive,inactive,inactive,inactive,inactive,inactive,inactive
CCCN1C=CN(C)C1,inactive,inactive,inactive,inactive,inactive,inactive,–,–,inactive,inactive
COC(=O)c1ccc(C)cc1,inactive,inactive,inactive,inactive,inactive,inactive,–,–,inactive,inactive
C/C=C/C(=O)N(CC)c1ccccc1C,inactive,inactive,inactive,inactive,27.3 µM (active),inactive,inactive,inactive,inactive,inactive
Nc1cc([N+](=O)[O-])ccc1C(=O)O,64.6 µM (active) and 35.6 µM (active),inactive,inactive,inactive,inactive,inactive,–,–,inactive,inactive
c1ccc2cc3ccccc3cc2c1,inactive,inactive,inactive,inactive,19.9 µM (active) and 21.7 µM (active),inactive,inactive,inactive,inactive,inactive
COC(=O)CC(=O)OC,inactive,inactive,inactive,inactive,inactive,inactive,–,–,inactive,inactive
O=C(O)c1ccc(O)cc1,inactive,inactive,inactive,inactive,inactive,inactive,inactive,inactive,inactive,inactive
Cc1ccc(S(=O)(=O)O)cc1C,inactive,inactive,inactive,inactive,inactive,inactive,–,–,inactive,inactive
CNC[C@H](O)c1ccc(O)c(O)c1,inactive,inactive,inactive,inactive,inactive,inactive,inactive,1.54 µM (active) and 1.16 µM (active),770 nM (active) and 2.31 µM (active),inactive
CC(=O)[C@@]1(O)CC[C@H]2[C@@H]3C[C@H](C)C4=CC(=O)C=C[C@]4(C)[C@@]3(F)[C@@H](O)C[C@@]21C,inactive,inactive,inactive,inactive,inactive,inactive,inactive,inactive,–,inactive
C=CC(=O)OCCCC,inactive,inactive,inactive,inactive,inactive,inactive,inactive,inactive,inactive,inactive
CC1=CC(C)(C)Nc2ccccc21,inactive,inactive,inactive,inactive,inactive,inactive,inactive,inactive,–,inactive
ClC/C=C/CCl,inactive,inactive,inactive,inactive,inactive,inactive,inactive,inactive,inactive,inactive
CCCCCCCCCCC(CO)CCCCCCCC (stereo unspecified),inactive,inactive,inactive,inactive,inactive,inactive,–,–,inactive,inactive
COC(=O)C(C)Oc1ccc(Oc2ncc(C(F)(F)F)cc2Cl)cc1 (stereo unspecified),inactive,inactive,inactive,inactive,inactive,inactive,78 µM (active),inactive,inactive,inactive
Cc1ccc(C)c(O)c1,inactive,inactive,inactive,inactive,inactive,inactive,–,–,inactive,inactive
OC[C@@H](O)[C@@H](O[C@@H]1O[C@H](CO)[C@H](O)[C@H](O)[C@H]1O)[C@H](O)[C@@H](O)CO,inactive,inactive,inactive,inactive,inactive,inactive,inactive,inactive,inactive,inactive
C=C1C[C@H]2[C@@H]3C=C(C)C4=CC(=O)CC[C@]4(C)[C@H]3CC[C@]2(C)[C@@]1(OC(C)=O)C(C)=O,inactive,inactive,inactive,inactive,inactive,inactive,31.3 µM (active),inactive,–,inactive
CCCCCCCCCCCCO,31.3 µM (active),inactive,inactive,inactive,inactive,inactive,–,–,inactive,inactive

# Reference: PubChem BioAssay (Tox21)
